Rab9 prom act = Rab9 promoter activation; Potency, µM (top dose mostly 9.22 µM), for the others: top-dose activation, negative = inhibition, actives largely listed as activators; Huh7 Rab9 promoter-luciferase reporter, luminescence, 24 h; 320,000 compounds, 2.8% hits; further: % of control where 0% means no effect; nearly all actives have a fitted effect of over 60% in size
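Rab9 promoter-driven luciferase in stably transfected Huh7 cells; 1500 cells/well rested 2 h, exposed to compound in DMSO for 24 h at 37 °C, 5% CO2. Luminescence read 10 min after adding luciferase reagent at ambient temperature.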
SMN2 splice up = increases expression of the SMN2 splice variant | 210,000 compounds, 2.8% hits | Potency, µM (doses to about 46.1 µM), without a hit: top-dose activity change, positive = activation, most hits filed as activators | HEK293 SMN2-luciferase splicing reporter, luminescence, 30-36 h; further: % of control where 0% means no effect; nearly all actives have a fitted effect of over 55% in size
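HEK293 cells carry an SMN2 […]–luciferase reporter in which exon 7 inclusion puts luciferase in frame. Cells were plated 10-12 h before compound addition, then incubated 30-36 h at 37C. ONE-Glo luminescence was read; sodium butyrate at 4.5 mM final served as control.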
ELG1 genotoxic = inducers of genotoxicity in HEK293T ELG1-luciferase cells; HEK293T ELG1-luciferase reporter, luminescence, 16 h; Potency, µM (titrated, usually from 46 µM), inactives show at the highest dose activity change, positive = activation, most hits filed as activators; 330,000 compounds, 1.3% hits; AID 504466; further: % of control where 0% means no effect; nearly all actives have a fitted effect of over 60% in size
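Quantitative HTS format in 1536-well plates. HEK293T ELG1-luciferase reporter cells receive test compound and are incubated 16 hr at 37 °C, 5% CO2; ONE-Glo added, 30 min room temperature, then luminescence read.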
FLuc counter = firefly luciferase modulation, counter-screen for miR-21 project; P08659; purified FLuc, Km substrates, luminescence inhibition; Potency, µM (series often up to 57.5 µM), for inactives: at the top dose activity change, negative = inhibition, actives largely listed as inhibitors; 360,000 compounds, 6.9% hits;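 further: plate controls were vehicle for no effect and reference inhibitor for full effect; nearly all actives have a fitted effect of over 55% in size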
Target sequence (P08659 whole entry, looked up): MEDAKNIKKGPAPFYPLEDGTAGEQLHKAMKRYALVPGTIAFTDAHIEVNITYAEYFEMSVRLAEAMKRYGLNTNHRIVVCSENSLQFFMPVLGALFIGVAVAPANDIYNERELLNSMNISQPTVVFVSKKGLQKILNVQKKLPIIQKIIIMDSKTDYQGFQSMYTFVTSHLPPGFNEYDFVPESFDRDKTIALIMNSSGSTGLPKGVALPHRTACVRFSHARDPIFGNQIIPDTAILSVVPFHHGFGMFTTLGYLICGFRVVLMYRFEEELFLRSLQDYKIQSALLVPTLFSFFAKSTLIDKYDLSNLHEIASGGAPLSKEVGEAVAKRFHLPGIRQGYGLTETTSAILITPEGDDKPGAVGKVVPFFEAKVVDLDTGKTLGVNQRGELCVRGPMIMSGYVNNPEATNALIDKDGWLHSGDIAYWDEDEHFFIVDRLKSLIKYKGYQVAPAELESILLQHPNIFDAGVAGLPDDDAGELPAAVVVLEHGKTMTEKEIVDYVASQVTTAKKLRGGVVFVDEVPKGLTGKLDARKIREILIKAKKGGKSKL
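Purified P. pyralis luciferase (10nM final) with 10uM D-luciferin and 10uM ATP (Km levels) in 50mM Tris acetate pH 7.5, 10mM Mg acetate, 0.01% Tween-20, 0.05% BSA; qHTS 6-point titration, ~60 µM downward; luminescence read.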
ELG1 DNA repair = ELG1-dependent DNA repair inhibition; HEK293T ELG1-luciferase reporter, luminescence, 16 h; DNA damage induced by 5-fluorouridine; Potency, µM (titrated, usually from 46.1 µM), without a hit: at the highest dose activity change, negative = inhibition, most hits filed as inhibitors; 330,000 compounds, 2.3% hits; further: on the % scale 0 is the no-effect control and ±100 the full control effect; nearly all actives have a fitted effect of over 55% in size
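Step one: seed 2,000 cells per well. Step two: pin-transfer compound or DMSO alongside 5-fluorouridine. Step three: incubate 16 hr, 37 °C, 5% CO2. Step four: add ONE-Glo, wait 30 min, read luminescence.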
NPC1 prom act = activators of NPC1 promoter | Huh7 NPC1 promoter luciferase reporter, 24 h | Potency, µM (top dose mostly 9.22 µM), for inactives: at the highest dose activation, most hits filed as activators | 320,000 compounds, 2.4% hits | AID 485313; further: % of control where 0% means no effect; nearly all actives have a fitted effect of over 60% in size
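Stable NPC1-promoter luciferase Huh7 line; cpd (DMSO) 24 h, 37 °C, 5% CO2; Amplite luciferase reagent 10 min RT; luminescence readout. qHTS format.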
An asterisk follows results filed as active; ? = inconclusive; . = no result given. An excerpt weighted towards active compounds, which were near 9.2% of everything screened. The call rests on the fitted dose curve; in most records, active means well fitted curve in the direction sought with a large enough effect; inconclusive means small, poorly fitted or top-dose-only effect, or another doubt; inactive means no such curve, though single readings can be large; an effect the other way counts as inactive or inconclusive. Potency means the concentration at half of the fitted maximal effect.

SMILES | Rab9 prom act | SMN2 splice up | ELG1 genotoxic | FLuc counter | ELG1 DNA repair | NPC1 prom act
COc1ccc(OCC(=O)N/N=C/c2cccn2-c2cccc(C(=O)O)c2)cc1 | -2% | . | -2% | 13µM* | -2% | 0%
CC1(C)Cc2c(sc3c2c(=N)n(Cc2ccco2)c(=O)n3CC(=O)Nc2ccc(Cl)cc2)CO1 | -3% | 25% | -4% | 3% | 21µM* | -1%
CCOC(=O)c1sc(NC(C)=O)cc1C | -2% | 2% | -1% | -10% | 8% | 0%
Cc1ccc(OC(C)C(=O)O)cc1C (stereo not given) | 9% | 11% | -2% | -4% | 14% | -2%
CCOc1ccc(/C=N/NC(=O)c2cc(-c3ccccc3)nc3ccccc23)cc1O | 0% | . | -18% | 15µM* | -16% | 1%
C(/C=C/c1ccco1)=N/N1CCN(c2ccccc2)CC1 | 3.5µM* | ? | ? | 8.5µM* | ? | 1.6µM*
Cc1ccc(-n2c(C)cc(C(=O)CN3CCOCC3)c2C)cc1 | ? | 11% | 4% | ? | ? | 24%
Cc1ccc(SC[C@H](c2ccccc2)N2CCN(C)CCC2=O)cc1 | 2.8µM* | . | ? | 15µM* | ? | ?
Nc1ccc2nc(-c3cccs3)[nH]c2c1 | 2.5µM* | 22µM* | ? | 11µM* | ? | ?
CC1CCc2nn(CC(=O)Nc3ccccc3Cl)cc2C1 (stereo not given) | . | 6% | . | -12% | . | .
CCCN=C(C)C1=C(O)c2ccccc2C1=O | ? | 13µM* | ? | 21µM* | ? | ?
Cc1ccc(-c2nc(C#N)c(NCc3ccco3)o2)cc1 | ? | ? | 5.8µM* | 4.8µM* | ? | ?
CCOc1cccc2cc(C(=O)NCc3ccc(Cl)cc3)c(=N)oc12 | 3% | . | -1% | ? | ? | -6%
Cc1cccc(N2CCN(C(=O)Cn3cnc4c3c(=O)n(C)c(=O)n4C)CC2)c1C | -5% | -30% | -5% | -2% | 21µM* | -6%
Cc1ccc2cc(/C=N/NC(=O)c3ccc(F)cc3)c(Cl)nc2c1 | 0% | -22% | ? | -2% | 13% | -3%
CCN(C(=O)c1cn(C)c(=O)c2ccccc12)c1cccc(C)c1 | . | 5% | . | -15% | . | .
CCOc1ccc(OCCn2nnc3ccccc3c2=O)cc1 | 2.8µM* | 16µM* | 18µM* | 13µM* | ? | 3.5µM*
O=C(NC12CC3CC(CC(C3)C1)C2)c1ccc(-c2ccc(Cl)cc2)o1 | 3.2µM* | 16µM* | ? | ? | ? | ?
CC(=O)Nc1ccc(C(=O)OCC(=O)Nc2ccccc2F)cc1 | 13% | 6% | 0% | -9% | 12% | -5%
Cc1nc(NC(=O)c2ccc3c(c2)OCO3)ccc1Br | 3.5µM* | 11µM* | ? | 9.5µM* | ? | 3.2µM*
CCn1nc(C)c(Br)c1-c1nc(CS(=O)(=O)c2ccsc2)no1 | 8% | . | 3% | -18% | 17% | 12%
CC(=O)c1ccc2c(c1)Cc1cc(C(C)=O)ccc1-2 | 1.8µM* | . | 18µM* | ? | ? | 2.5µM*
N#C/C(=C\N1CCOCC1)c1ccccc1 | 0% | -20% | -2% | -1% | 18% | -3%
CCOC(=O)c1sc(Nc2nc(OC)cc(OC)n2)nc1C | -4% | . | -6% | -9% | 26µM* | -5%
CC(C)=C1SC(N2CCN(Cc3ccccc3)CC2)=NC1=O | 28% | 12% | 0% | -20% | 3% | 15%
SMILES | Rab9 prom act | SMN2 splice up | ELG1 genotoxic | FLuc counter | ELG1 DNA repair | NPC1 prom act
Cc1oc(C(=O)Nc2ccc(O)cc2)cc1COc1ccccc1 | -9% | ? | ? | ? | 11% | 0%
NC(=S)N/N=C/c1ccc(-c2ccccc2)o1 | 5% | -13% | 9% | ? | -2% | 11%
Cc1occc1C(=O)Nc1nnc(C(F)(F)F)s1 | 2% | -29% | -5% | -21% | -25% | 1%
O=C(COc1ccc(F)cc1)NCCCn1ccnc1 | 5% | . | 0% | 0% | 12% | -5%
COc1cc(/C=C2\SC(N3CCC(C)CC3)=NC2=O)ccc1O | 23% | . | 18µM* | 11µM* | ? | 9%
COc1ccccc1CNC(=O)c1ccc2nc(N3CCCCC3)sc2c1 | . | -13% | . | ? | . | .
O=c1cc(-c2ccccc2)nc2nc(-c3ccco3)[nH]n12 | 11% | ? | ? | 3.4µM* | ? | 15%
CN(Cc1ccccc1)C(=O)CCCn1c(=O)c2cccn2c2cccnc21 | 0% | . | 3% | 3% | 5% | -22%
CC(=O)c1c(C)[nH]c(C(=O)Nc2ccc(Cl)cc2F)c1C | 2.8µM* | . | ? | 9.5µM* | ? | 1.8µM*
COc1cc(/C=N/NC(=O)c2cc(-c3ccccc3OC(C)C)nc3ccccc23)ccc1O | 0% | ? | -7% | -3% | ? | -1%
COC(=O)c1c(NC(C)=O)sc(C(=O)Nc2ccccc2F)c1C | ? | 7.1µM* | ? | 0% | ? | ?
COc1cc2nc(CN3CCN(S(=O)(=O)c4ccccc4)CC3)[nH]c(=O)c2cc1OC | -3% | . | -1% | 0% | ? | 0%
N#Cc1ccccc1Cn1c(SCC(=O)Nc2ccc(F)cc2)nc2ccccc21 | . | . | . | 3% | . | .
CCCCNC(=S)N=Nc1c(O)n(Cc2ccccc2)c2ccccc12 | -1% | . | 3% | 4% | -2% | -4%
CN1/C(=C\C(=O)COC(=O)c2ccc(O)c(O)c2)C(C)(C)c2ccccc21 | 0% | -2% | 6% | -14% | 21µM* | -17%
Cc1cc2nc(C3CCCN(C(=S)Nc4ccccc4)C3)[nH]c2cc1C (stereo not given) | -3% | 2% | 4% | ? | 18% | -1%
O=C1SC(c2ccccc2)=C/C1=C\N1CCCCC1 | 20% | -8% | 10% | 19µM* | ? | 18%
CCOC(=O)CSc1nnc(-c2ccc(Cl)cc2Cl)o1 | -2% | -1% | 9% | 8.5µM* | 20% | 1%
O=C1N[C@@H](Cc2c[nH]c3ccccc23)COC(=O)[C@@H](Cc2ccc(F)cc2)C/C=C\C[C@H]1CC(=O)N(CCO)Cc1ccccc1 | . | . | -11% | . | 18µM* | .
COc1ccccc1CN1CC(C(=O)NCc2cc(C(C)C)no2)CCC1=O (stereo not given) | -2% | . | -3% | 2% | ? | -7%
CS(=O)(=O)C1=NSC2=NC(=O)/C(=C\c3cccn3-c3ccc(Cl)cc3)C(=N)N21 | -10% | 10% | 1% | -1% | 16% | 0%
Cc1cc(=O)[nH]c(SCC(=O)Nc2nc3ccccc3s2)n1 | -1% | -21% | 0% | ? | 6% | 1%
COc1cc2cc(/C=C/C(=O)c3ccco3)c(Cl)nc2cc1OC | -6% | ? | 7% | -5% | 9% | -3%

Source: PubChem
